The text below walks through data of PubChem BioAssay AID1650 (Southern Research Specialized Biocontainment Screening …, 2009).

The structures appear in SMILES notation. Entries with a potency or affinity are not part of this list. Values without a mark were called inactive. The rule behind the calls is not given here.

The nature of the assay: host cell cytotoxicity of antiviral hits, dose response, cytotoxicity control for West Nile virus antiviral project, secondary assay (AID 1650). The following applies: Mammalian host cell viability, cytotoxicity counter-screen; series mostly up to 10 µM; viability: at the top concentration.
As to `CCOC(=O)c1c(CN2CCN(C)CC2)n(C)c2cc(Br)c(OC)cc12`, the viability (in general, a per cent measure of how many cells are alive, often set against a control) is 75.1% [at 20 µM].

Take `O=C1OC(N2CCN(Cc3ccccc3)CC2)c2ccccc21` (stereo not given): the “viability” value was 98.3% [at 20 µM].

As to `CCCN1CCN(C(=S)Nc2ccc3nc(N4CCN(CC)CC4)cc(C)c3c2)CC1`, the “viability” value was 81.2%.

`CN(C)CCCN(C(=O)c1ccco1)c1nc2ccc(Cl)cc2s1`: the “viability” value is 83.3%.

For the compound `COc1ccc(C2c3[nH]c4ccccc4c3CCN2C(=O)c2cc3ncccn3n2)c(F)c1` (stereo not given), the “viability” value was 85%.

`COc1cccc(C2CC(c3c(-c4ccccc4)c4cc(Cl)ccc4[nH]c3=O)=NN2S(C)(=O)=O)c1OC` (stereo not given): the “viability” value was 77.8%.

Consider `CCOc1ccc2nc(N3CCCC(C(=O)NCCCN4C(C)CCCC4C)C3)sc2c1` (stereo not given), for which the “viability” value is 86.3% [at 20 µM].

Consider `COc1ccc(CCNC(=O)c2cc3c(=O)n4cccc(C)c4nc3n(CCCN3CCOCC3)c2=N)cc1`, for which the “viability” value was 79.9%.

In the case of `CN1CCN(C(=O)CCN2C(=O)/C(=C\c3ccc(Cl)cc3Cl)SC2=S)CC1`, the “viability” value was 82.2%.

For the compound `CN1CCN(CC(=O)Nc2c(C(=O)c3ccccc3)oc3ccccc23)CC1`, the “viability” value was 77.5%.

For the compound `Cc1cccc(CN2CCC(CNC(=O)Nc3ccc(F)c(Cl)c3)CC2)c1`, the “viability” value was 86.1% [at 20 µM].

Consider `CCOC(=O)N1CCC2(CC1)C(C#N)=C(N)OC1=C2C(=O)CCC1`, for which the “viability” value is 95.4%.

As for `O=C(/C=C/c1cccnc1)c1ccc(O)cc1`, the “viability” value was 74.1%.

On to `O=C(CCC1CCCC1)N=C1SC2CS(=O)(=O)CC2N1Cc1ccccc1` (stereo not given), for which the “viability” value was 85.2%.

Take `CCN(CC)CCNC(=O)c1ccc(NC(=O)/C=C/c2ccc3ccccc3n2)cc1`: the “viability” value is 86.2%.

`Cn1cc(CN2CCCC(C(=O)Nc3ccc(-c4cccc(F)c4)cc3)C2)cn1` (stereo not given): the “viability” value is 86.8%.

In the case of `CCCc1nc2c(c(=O)c3ccccc3n2C)c(=O)n1C1CCCCCC1`, the “viability” value is 76.9% [at 20 µM].

As for `Cc1ccc(-n2c(SCC(=O)Nc3ccc(N4CCOCC4)cc3)nc3ccccc3c2=O)cc1`, the “viability” value is 85.4%.

Regarding `O=C(CCN1C(=O)/C(=C\c2ccccc2Cl)SC1=S)N1CCN(c2ccccc2)CC1`, the “viability” value was 76.2% [at 20 µM].

Turning to `CCCN(CC(=O)Nc1cccc(Br)c1)CC(=O)Nc1ccc(F)c(F)c1F`, the “viability” value was 84.9%.

Take `CN(C)CCN(C)Cc1ccccc1Sc1cccc2ccccc12`: the “viability” value is 78.4%.

As for `COc1ccc(C2c3c(ncn(CCN4CCOCC4)c3=N)Oc3ccc4ccccc4c32)cc1` (stereo not given), the “viability” value is 84.2%.

`CCOC(=O)C(=Cc1ccc(F)cc1)C(=O)OCC`: the “viability” value was 73.7%.

On to `CCN1CCN(CCCNC(=O)C2CCCN(c3nc4c(C)cc(C)cc4s3)C2)CC1` (stereo not given), for which the “viability” value is 86.5%.

Regarding `CCN1CCN(CCCNC(=O)c2cc3c(s2)-c2ccccc2OC3)CC1`, the “viability” value was 74.8%.

Turning to `CCc1ccc2nc(N(CCCN(C)C)C(=O)c3ccc4c(c3)OCCO4)sc2c1`, the “viability” value was 76% [at 20 µM].

Take `CC1(C)CC(NC(=O)COc2cc3oc(=O)c4c(c3cc2Cl)CCC4)CC(C)(C)N1`: the “viability” value is 81.5%.

As for `Cc1cc(C)nc(S/C=C/C(=O)c2ccccc2F)n1`, the “viability” value was 77.7% [at 20 µM].

With `COc1ccc2cc(Br)ccc2c1CC(=O)NC1CC(C)(C)NC(C)(C)C1`, the “viability” value was 87.9%.

With `O=S(=O)(/C=C/c1ccccc1)Oc1ccccc1`, the “viability” value was 80.8%.

Take `O=C(Nc1ccc(Nc2ccccc2)cc1)C(Cl)Cl`: the “viability” value is 78.6%.

With `COc1ccc(OCc2cccc(C(=O)Nc3ccc(CN4CCCCC4)cc3)c2)cc1`, the “viability” value is 85.2% [at 20 µM].

Consider `COc1ccc(NC(=S)Nc2ccc3nsnc3c2)cc1`, for which the “viability” value is 85.6%.

`Cc1cc(C)cc(SCc2noc(C(=O)NCCCN3CCOCC3)c2C(=O)NCCCN2CCOCC2)c1`: the “viability” value was 83.3%.

For the compound `O=C(Nc1cccc(-c2cccc(Cl)c2)c1)C1CCN(CC2CCOC2)CC1` (stereo not given), the “viability” value was 77.2%.

With `C/C(=N\Nc1nnc(-c2ccccc2)c(-c2ccccc2)n1)c1cccc([N+](=O)[O-])c1`, the “viability” value was 82.4%.

With `O=C(CCN1C(=O)/C(=C/c2ccccc2Cl)SC1=S)NCCc1ccc(O)cc1`, the “viability” value is 83.2%.

Turning to `CCCCN(C)CCNC(=S)Nc1ccc2nc(N3CCN(CC)CC3)cc(C)c2c1`, the “viability” value is 83.8%.

Turning to `Cc1cc(N2CCN(C)CC2)nc2ccc(NC(=S)N3CCN(c4ccccn4)CC3)cc12`, the “viability” value is 73.7%.

`CCOC(=O)c1cnc2ccc(OC)cc2c1Nc1ccc(N2CCN(C)CC2)cc1`: the “viability” value is 79.1%.
